The results in this text go back to ChEMBL document CHEMBL3433997, “St. Jude Leishmania screening dataset” (2016).

Each structure is given as a SMILES string.

Type in all cases: functional
The target of test [1] is Solute carrier family 2, facilitated glucose transporter member 1 (Homo sapiens) (UniProt P11166). Nature of the test: ST_JUDE_LEISH: Cytotoxicity at 2uM final concentration against transgenic Leishmania Mexicana promastigotes LmGLUT1 that are glucose transport deficient and complemented with the human glucose transporter GLUT1. Activity is measured by DNA content using SYBR green in vitro.

The target in test [2] is Hexose transporter 1 (Plasmodium falciparum) (UniProt O97467). Description: ST_JUDE_LEISH: Cytotoxicity at 2uM final concentration against transgenic Leishmania Mexicana promastigotes LmPfHT that are glucose transport deficient and complemented with the Plasmodium falciparum hexose transporter. Activity is measured by DNA content using SYBR green in vitro.
Test [3] has as its target Glucose transporter (Leishmania mexicana) (UniProt O61059). Nature of the test: ST_JUDE_LEISH: Cytotoxicity at 2uM final concentration against transgenic Leishmania Mexicana promastigotes LmGT2 that are glucose transport deficient and complemented with the L. Mexicana glucose transporter 2. Activity is measured by DNA content using SYBR green in vitro.

Chain of Solute carrier family 2, facilitated glucose transporter member 1 (Homo sapiens) (P11166 whole entry): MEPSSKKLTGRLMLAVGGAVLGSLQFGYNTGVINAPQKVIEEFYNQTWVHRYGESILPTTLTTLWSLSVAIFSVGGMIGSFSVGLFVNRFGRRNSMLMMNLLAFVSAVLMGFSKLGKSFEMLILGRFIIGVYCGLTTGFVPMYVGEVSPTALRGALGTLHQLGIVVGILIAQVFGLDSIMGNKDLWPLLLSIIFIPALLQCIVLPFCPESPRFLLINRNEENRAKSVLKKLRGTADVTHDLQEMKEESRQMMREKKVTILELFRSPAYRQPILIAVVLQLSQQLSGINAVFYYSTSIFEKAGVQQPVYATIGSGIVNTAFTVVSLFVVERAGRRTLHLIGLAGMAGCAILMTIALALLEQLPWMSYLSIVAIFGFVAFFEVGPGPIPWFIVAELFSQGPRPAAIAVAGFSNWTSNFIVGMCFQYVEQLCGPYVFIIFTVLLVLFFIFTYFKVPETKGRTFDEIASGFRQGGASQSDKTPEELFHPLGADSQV

Turning to `N#Cc1ccc(-c2ccc(C(=O)NCCCCN3CCC(n4cnc5ccccc54)CC3)cc2)cc1`, the inhibition (in general, the relative decrease from the control value, in per cent) in test [1] stood at 3.46%; in test [2] it was 3.72%; in test [3], 5.28%.

Take `O=S(=O)(c1cc2ccccc2s1)N(CCC(O)(C(F)(F)F)C(F)(F)F)Cc1cccc(O)c1`: the inhibition is -0.29% in test [1], -1.09% in test [2] and 1.75% in test [3].

On to `O=C(Nc1cccc(-c2ccc(-c3nc4cc(F)ccc4[nH]3)cc2)c1)Nc1ccc(Cl)c(Cl)c1`, for which the results for the inhibition in test [1], in test [2] and in test [3] were 5.5%, 2.93% and 5.84%, respectively.

As to `CN(C)c1ccc(CN2CCCCC(NC(=O)c3cc(-c4ccccc4F)cs3)C2)cc1` (stereo not drawn), the inhibition in test [1] was -0.57%; in test [2], -0.62%; in test [3], -7.76%.

As to `Nc1nc(F)nc2nc[nH]c12`, the inhibition in test [1] turned out to be 29.6%; in test [2] it was 29.2%; in test [3] it was 22%.

For `O=C(Nc1ccnc(N2CCCN(Cc3cccc(O)c3)CC2)c1)c1ccc(F)cc1`, the results for the inhibition in test [1], in test [2] and in test [3] were 2.79%, 0.77% and 4.83%, respectively.

Regarding `O=C(NCCCN1CCC(N2CCCCC2)CC1)c1ccc2nc(N3CCCCC3)sc2c1`, the inhibition in test [1] was found to be 5.78%; in test [2], 8.39%; in test [3], 8.02%.

As for `Cc1cc(N2CCCC2)nc(Nc2ccc(NC(=O)c3ccc(Br)o3)cc2)n1`, the values for the inhibition in test [1], in test [2] and in test [3] were 4.16%, 9.42% and 5.64%, respectively.

As for `FC(F)(F)c1cc(Nc2ncnc3ccc(Br)cc23)ccc1OCc1ccccc1`, the inhibition was determined as 6.39% in test [1], 3.97% in test [2] and 3.84% in test [3].

In the case of `CC(C)CCN1CCCN(Cc2cccc(NC(=O)c3cc4ccccc4s3)c2)CC1`, the inhibition in test [1] was -0.92%; in test [2] it was 0.43%; in test [3] it was 2.29%.

For `Nc1cc(-c2cc3c(OCc4ccccc4)cccc3[nH]2)ccn1`, the inhibition in test [1] was determined as 1.13%; in test [2], 4.32%; in test [3] it was 1.6%.

Turning to `O=S(=O)(NC1=NCCC1)c1cccc(Nc2nc(C(F)(F)F)nc3ccccc23)c1`, the inhibition in test [1] was -1.06%; in test [2], -1.27%; in test [3], -3.08%.

For `CCOc1cc(Cl)c(C(C)NC(=O)c2cccc(OC)c2)cc1OCC` (stereo not drawn), the inhibition was determined as 7.84% in test [1], 7.46% in test [2] and 4.84% in test [3].

As to `CCC(C)(C)n1c(C)cc2c3c(N)nc(N)nc3ccc21`, the inhibition in test [1] came to 71.7%; in test [2], 77.2%; in test [3], 63.6%.

With `NC(=O)c1ccc(C(=O)Nc2cccc(-c3ccc(-c4nc5cc(C(F)(F)F)ccc5[nH]4)cc3)c2)cc1`, the inhibition in test [1] was -2.41%; in test [2], -0.2%; in test [3], -2.73%.

As for `O=C1CCCN1CCCNCc1ccc(-c2cccc(-c3nc4cc(F)ccc4[nH]3)c2)cc1`, the inhibition in test [1] is -2.56%; in test [2], -0.8%; in test [3], -2.7%.

`Cc1ccc(Cn2ncc(N3CC(C)NC(C)C3)c(Cl)c2=O)cc1NC(=O)Nc1ccc(-c2ccccc2)cc1` (stereo not drawn): the inhibition in test [1] was 14.6%; in test [2] it was 13.9%; in test [3], 13.6%.

`Cc1cc(NCCC(=O)Nc2ccccc2)nc(NCCc2ccc(F)cc2)n1`: the results for the inhibition in test [1], in test [2] and in test [3] were 3.19%, 3.34% and 1.6%, respectively.

Turning to `Cc1cc(OC(C)C(=O)N2CCc3ccccc32)ccc1Cl` (stereo not drawn), the inhibition stood at 4.58% in test [1], 3.8% in test [2] and 6.71% in test [3].

Take `CC(C)Oc1cc2c(cc1NS(=O)(=O)c1ccc(-c3ccc(Cl)cc3)cc1)CCN(C)CC2`: the inhibition in test [1] worked out at 2.55%; in test [2], 7.31%; in test [3], 4.31%.

Regarding `Cc1cc(NCCCOc2ccc(Cl)cc2)nc(NCc2ccccc2)n1`, the inhibition in test [1] was found to be 18.8%; in test [2], 11.1%; in test [3], 7.19%.

Take `COc1ccc(CNCc2ccc(F)cc2)cc1-c1ccc(OC)c(S(=O)(=O)NCCN2CCCC2)c1`: the inhibition came to 5.21% in test [1], 6.27% in test [2] and 4.28% in test [3].

Consider `Nc1nc(N)c2cc(CNc3ccc(Cl)c(Cl)c3)ccc2n1`, for which the inhibition was 8.27% in test [1], 6.41% in test [2] and -0.28% in test [3].

With `CN(C)CCc1coc2ccc(C(=O)Nc3ccc(-c4ccc(O)cc4)cc3)cc12`, the inhibition in test [1] came out at 4.69%; in test [2], 4.41%; in test [3], 2.77%.

For the molecule `COc1ccc(NC(=O)[C@H](Cc2ccccc2)Nc2cc(C)nc(NCC3CCCCC3)n2)cc1`, the inhibition in test [1] turned out to be 1.62%; in test [2], 2.59%; in test [3], 0.65%.

Consider `Clc1ccc(CNc2ccnc(NCc3ccc4c(c3)OCCCO4)n2)c(Cl)c1`, for which the inhibition in test [1] worked out at 4.44%; in test [2] it was 5.76%; in test [3], 3.69%.

On to `CN1CCCC(CN2CCN(Cc3cccc(-c4ccc(-c5nc6cc(F)ccc6[nH]5)cc4)c3)CC2)C1` (stereo not drawn), for which the inhibition in test [1] was found to be 2.66%; in test [2], 1.97%; in test [3], 1.35%.

In the case of `COc1cc(CNC[C@@H](O)[C@H](Cc2ccccc2)NC(=O)c2cc(OC(C)C)cc(N3CCCCS3(=O)=O)c2)cc(OC)c1`, the inhibition in test [1] was 2.15%; in test [2], 2.12%; in test [3], 1.3%.

On to `COc1ccc(CNC(=O)NC2CCN(c3ccnc(Nc4ccc(OC)cc4)n3)C2)cc1` (stereo not drawn), for which the values for the inhibition in test [1], in test [2] and in test [3] were 1.61%, 1.7% and 1.82%, respectively.

In the case of `COCCNCc1ccc(-c2ccc(CNc3ccc4ncccc4c3)cc2)cc1`, the inhibition in test [1] amounted to 2%; in test [2] it was 4.18%; in test [3] it was 1.36%.

For the molecule `CCCNCc1ccc(-c2ccc(CN(Cc3cnc(C)cn3)C(=O)CC#N)cc2)nc1`, the inhibition was 1.8% in test [1], 1.17% in test [2] and -1.49% in test [3].

Regarding `Cc1cc(NS(=O)(=O)c2cccc(C(C)N3CCC(N4CCCC4)CC3)c2)ccc1C(C)C` (stereo not drawn), the inhibition stood at 6.44% in test [1], 5.82% in test [2] and 1.55% in test [3].

As to `CC1CN(Cc2ccc(-c3cccc(-c4nc5cc(F)ccc5[nH]4)c3)cc2)CC(C)O1` (stereo not drawn), the inhibition was 1.55% in test [1], 7.65% in test [2] and 2.46% in test [3].

In the case of `CC(=O)c1ccc(-c2ccccc2)s1`, the figures for the inhibition in test [1], in test [2] and in test [3] were 2.16%, 3.72% and 1.61%, respectively.

For `Cc1cccc2nc(-c3cccc(-c4ccc(NC(=O)C(C)CN5CCOCC5)cc4)c3)[nH]c12` (stereo not drawn), the inhibition was 3.62% in test [1], 2.93% in test [2] and 4.9% in test [3].

For the molecule `COc1ccccc1N(C)CCNc1cc(C)nc(Nc2ccc(C)cc2)n1`, the inhibition was 8.84% in test [1], 7.28% in test [2] and 1.83% in test [3].
